Laboratory results as given in the supplement of paper PMC6555819.

Assays:
Experiment in all cases: PBM binding z-score (relative to random genomic background probes); higher = stronger binding; sequences stand for … in GC…GCGATTGACAGCGTAGAATGAAGG
[1] = system: PPARg:RXRa DBDmut IVT, anti-RXR (DBD mutation: RXRa K156A/R161A, NR concentration 270 nM, RXRa partner concentration 90 nM)
Summary of the method: (§1)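 For binding z-scores, the reference was random background probes on custom Agilent 4×180K protein-binding microarrays. These arrays were incubated 1 h with ligand-free nuclear receptor dimers in PBS pH 7.4, 2% milk, 0.02% Triton X-100, 1 mM DTT, 0.2 mg/mL BSA and 0.4 mg/ml salmon testes DNA. Fluorescence was scanned after antibody detection of each partner (one per run) and regression-normalized.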

[2] = system: PPARg:RXRa IVT, anti-PPARg (NR concentration 270 nM, RXRa partner concentration 90 nM)
Summary of the method: as §1

[3] = system: PPARg DBDmut:RXRa IVT, anti-PPARg (DBD mutation: PPARg1 K132A/R137A, NR concentration 270 nM, RXRa partner concentration 90 nM)
Summary of the method: as §1

[4] = system: PPARg DBDmut IVT, anti-PPARg (DBD mutation: PPARg1 K132A/R137A, NR concentration 270 nM)
Summary of the method: as §1

[5] = system: PPARg homodimer (NR concentration 180 nM)
Summary of the method: as §1

[6] = system: PXR:RXRa (NR concentration 270 nM, RXRa partner concentration 90 nM)
Summary of the method: as §1

[7] = system: PXR homodimer (NR concentration 270 nM)
Summary of the method: as §1

[8] = system: RARa:RXR (NR concentration 270 nM, RXRa partner concentration 90 nM)
Summary of the method: as §1

[9] = system: RARa homodimer (NR concentration 270 nM)
Summary of the method: as §1

[10] = system: RARb:RXRa (NR concentration 270 nM, RXRa partner concentration 90 nM)
Summary of the method: as §1

[11] = system: RARb homodimer (NR concentration 270 nM)
Summary of the method: as §1

[12] = system: RARg:RXRa (NR concentration 270 nM, RXRa partner concentration 90 nM)
Summary of the method: as §1

[13] = system: RARg homodimer (NR concentration 270 nM)
Summary of the method: as §1

[14] = system: RXRa DBDmut IVT, anti-RXR (DBD mutation: RXRa K156A/R161A, NR concentration 90 nM)
Summary of the method: as §1

[15] = system: RXRa homodimer (NR concentration 180 nM)
Summary of the method: as §1

[16] = system: THRa:RXRa (NR concentration 90 nM, RXRa partner concentration 90 nM)
Summary of the method: as §1

[17] = system: THRa homodimer (NR concentration 90 nM)
Summary of the method: as §1

[18] = system: VDR homodimer (NR concentration 270 nM)
Summary of the method: as §1

Sequence	PBM binding z-score [1]	PBM binding z-score [2]	PBM binding z-score [3]	PBM binding z-score [4]	PBM binding z-score [5]	PBM binding z-score [6]	PBM binding z-score [7]	PBM binding z-score [8]	PBM binding z-score [9]	PBM binding z-score [10]	PBM binding z-score [11]	PBM binding z-score [12]	PBM binding z-score [13]	PBM binding z-score [14]	PBM binding z-score [15]	PBM binding z-score [16]	PBM binding z-score [17]	PBM binding z-score [18]
TAGCCTAGGTCATGGGCCAGGATACCACGCGAAC	1.37	3.45	0.121	0.0645	0.888	1.54	-0.528	2.52	-0.123	3.8	2.85	4.26	4.49	-0.534	3.86	3.22	1.33	0.424
CCGACTGGGGCGTAAGGTTACCATAAGCCAGCCC	0.446	0.275	-1.37	-0.827	0.0631	0.213	-0.391	0.883	-0.676	1	1.23	0.788	0.295	-0.36	0.979	1.92	0.973	-0.426
GGAACGATGGCAAAGTTGATAGCATCTGTCGACG	-0.422	-0.327	0.0385	-1.16	-0.819	-0.402	-0.23	-0.727	-1.19	-0.325	-0.537	-0.206	0.0205	-0.199	-0.104	-0.533	-1.03	-0.827
ATCTCTAGGTAACCAAGTGCAGTGAATGCCGAAC	3.33	2.57	1.12	0.604	-0.00797	0.128	0.228	0.0514	-0.0338	0.281	0.232	0.129	0.205	0.0153	0.0437	0.515	0.223	0.337
TTACCAAGGTGAGCTGAGGACGTTGATCCAACTC	0.681	1.36	-0.327	-0.329	-0.722	2.25	-0.289	1.03	-0.906	1.05	0.308	0.112	0.436	-0.741	-0.041	4.53	1.6	-0.0863
TCATAAAGGTAATACAGGTGAAAGTCGGCATCTA	3.29	2.39	0.311	0.578	1.44	1.05	0.48	1.52	0.815	1.43	1.09	1.3	0.722	1.78	1.67	1.7	0.207	0.435
CCGACTGGGGCAAGGTTACAATAACGCACAGCCA	3.2	3.29	-0.578	-1.14	0.441	0.333	-0.113	0.945	0.189	1.38	1.47	1.1	1.24	-0.315	1.27	1.09	-0.205	0.439
CGATCTAGGTCATTGACAGGACAGTGAATAGTAA	7.84	7.9	1.48	1.96	1.92	1.64	0.255	2.35	0.361	3.61	2.8	4.48	4.41	2.67	2.41	3.11	1.21	1.49
CTCGATAGGTCGTGCTCAGGTGAGTATACCAAAC	0.241	0.78	-0.285	0.141	0.257	0.623	-0.52	1.44	-0.705	1.77	1.07	2.26	1.2	0.506	1.29	2.86	0.582	0.0382
AGAATGAGGTTAACATCAGGGAAACAGAATACAT	3.52	3.79	1.84	1.16	1.12	1.43	0.184	2.81	0.181	2.32	0.933	2.72	2.01	1.29	3.24	2.91	0.858	0.64
AATACAGGGTCACTAGGCCAGAGGAGGTACGAAT	3.99	5.89	1.86	1.11	2.18	2.95	0.559	4.12	0.96	4.17	3.25	5.14	5.04	2.54	5.66	3.34	1.54	2.73
GCTTACGGTTCAAAGGTTATAGCATGAATAGAAT	-0.685	0.999	0.711	0.999	0.99	4.71	0.601	6.22	0.458	2.33	1.54	3.57	1.39	2.62	7.16	2.59	0.09	2.52
CCTACTCGGCCAAAGGTCATTGATTCCAATGCTC	3.3	5.09	0.222	-0.127	3.85	5.38	2.54	5.95	1.19	4.56	4.75	6.07	5.2	1.7	6.26	3.41	1.46	2.63
TCGAGTAGGTTAGGGGCATTCACAATGGCGTCGA	2.39	1.39	-0.325	-0.622	0.582	0.481	0.107	0.506	-0.0724	0.977	0.776	0.234	0.502	0.518	0.424	1.06	0.276	1.04
CAAACTAGGTCACAAAGGTCAAAGTCCGTGCGTA	8.59	8.71	2.54	2.7	7.19	6.69	11.9	7.63	4.27	5.46	5.75	7.55	8.33	3.46	8.41	4.52	2.58	6.7
TAGCCTAGGTCATGGGCAAGTATACCACGCGAAC	1.64	3.48	-0.144	0.186	1.13	1.51	-0.303	2.48	-0.000605	4.09	3.17	4.22	4.58	0.0807	3.44	3.34	1.26	0.341

Sequence	PBM binding z-score [1]	PBM binding z-score [2]	PBM binding z-score [3]	PBM binding z-score [4]	PBM binding z-score [5]	PBM binding z-score [6]	PBM binding z-score [7]	PBM binding z-score [8]	PBM binding z-score [9]	PBM binding z-score [10]	PBM binding z-score [11]	PBM binding z-score [12]	PBM binding z-score [13]	PBM binding z-score [14]	PBM binding z-score [15]	PBM binding z-score [16]	PBM binding z-score [17]	PBM binding z-score [18]
GCTAGCAGGCCATTTGGGTCACTCATTGACGGGC	1.91	1.84	-1.26	-0.505	-0.295	0.252	-0.137	0.652	-0.74	1.26	1.77	0.783	1.14	0.292	0.477	1.69	0.799	0.121
TTACCAAGGTGATGGTCGTTGATCCCTCTGTAGA	1.08	1.23	-0.135	0.288	0.359	-0.171	-0.42	0.272	0.249	0.312	0.0776	-0.376	-0.245	-0.261	0.284	0.769	0.35	-0.232
AGGACGAGGGCAATGAGTTGATAGCACGGGTGGC	1.76	1.02	0.439	0.19	0.218	1.55	4.82	0.678	-0.00105	2.12	1.44	1.21	1.88	2.22	0.924	1.08	0.181	3.41
CAAACTAGGTGAAGGTCAAAGTCGGTTTGTGCCA	8.04	8.04	2.16	0.309	2.76	3.95	0.968	4.27	0.0969	3.87	3.92	4.07	4.37	1.5	4.34	3.14	0.696	2.23
TCTGCTAGGTCAGTTGGTCAGATAACGAGCTGCC	2.68	3.15	0.782	0.323	0.482	0.274	-0.646	0.69	-0.432	3.36	2.62	2.67	3.55	0.564	1.03	1.38	0.154	-0.455
ATACCAAGGTGATCGTGAGGTCGTTGACACTAAC	0.337	1.12	-0.329	0.642	1.07	3.23	1.34	2.52	0.306	1.4	1.85	2.27	0.855	0.311	1.56	3.63	2.59	2.93
CCTTACGGGTCACTGACAGGTAATAGCATTTGGA	3.21	3.64	1.3	1.52	4.26	2.95	-0.116	4.05	1.66	3.79	2.83	5.08	4.26	1.55	4.7	2.64	0.085	0.456
TCAGACAGGTGAGGGTAACTCAGGTACGCAGTCG	2.09	1.08	0.134	-0.531	0.237	0.408	-0.0185	0.722	-0.208	1.02	0.992	0.551	0.485	0.971	0.746	2.35	0.442	0.115
ACTTACGGGTCAACGAGGTTATAACACGCGTATA	3.68	4.21	3.33	2.76	4.28	5.81	4.42	5.84	2.39	4.37	3.71	5.74	5.07	3.22	6.33	4.34	1.32	4.13
TCTCGGAGGACGCGAAGGTCAGAGCTTTCCAGAG	0.846	-0.0947	-1.23	-1.47	0.0628	1.33	-0.286	1.61	-0.357	2.7	3.03	2.26	2.1	0.401	1.67	1.84	0.0235	0.488
CAAACTAGGTCACCGGAAGGTCACAGTCCGCATG	8.58	9.08	2.66	1.61	8.88	5.64	1.29	7.62	3.12	5.42	5.72	8.31	7.76	2.19	6.67	4.49	3.69	3.04
CCTAACGGGTCACTCCAGGTTATAGCATCGGAGT	1.88	2.52	-0.282	-0.298	1.23	4.32	0.412	2.86	0.233	3.15	2.75	3.8	3.98	1.23	3.26	4.85	0.619	1.5
ACAGACAGGTGATGAGGGTAACTCAGGCTATCAT	-0.0163	0.685	-0.934	0.0306	0.543	0.296	-0.131	0.591	-0.698	0.496	0.681	0.294	0.502	-0.49	0.588	2.72	0.561	-0.088
AGTATTAGTTGACTTAGGGCAACCGATACGACGC	-0.0999	0.548	0.229	1.16	0.56	0.237	0.692	0.353	1	1.12	1.29	0.595	1.02	0.0389	0.49	1.53	0.518	0.538
CCTTACGGGCCAAGGTTATAGCACGGGTGGTACG	-0.837	-0.312	-1.25	-0.861	0.309	0.0685	-0.372	0.242	0.00233	1.13	0.655	0.306	0.628	-1.14	0.273	0.713	0.104	0.207
